# Experimental data from PubChem BioAssay AID893 (National Center for Advancing Translational Sciences (NCATS), 2007).
# About 5,700 (7.6%) of roughly 75,000 compounds were called active. About 7% were inconclusive and are not listed. The sample holds actives, similar compounds and a random draw of the others, so the mix is not that of the screen. Calls come from the whole dose curve; as a rule, active = well fitted inhibition curve with a large enough effect; inconclusive = small, poorly fitted or top-dose-only effect; inactive = no such curve, though single readings can be large or run the other way.
# Target: 3-hydroxyacyl-CoA dehydrogenase type-2 (Homo sapiens) (UniProt Q99714)
# Test: qHTS Assay for Inhibitors of HSD17B4, hydroxysteroid (17-beta) dehydrogenase 4; note: nearly all actives have a fitted effect of over 70% in size
# Settings: recombinant HSD17B10, NADH fluorescence kinetic; series mostly up to 57.1 µM; activity change, negative = inhibition: at the top concentration
# Text: Assay Overview: NIH Molecular Libraries Screening Centers Network [MLSCN] NIH Chemical Genomics Center [NCGC] Structural Genomics Consortium [SGC] Grant number: None HADH2: Hydroxyacyl-Coenzyme A dehydrogenase, type II, was supplied by researchers at the Structural Genomics Consortium, Oxford University lab (PI Udo Oppermann). The mitochondrial enzyme 17-hydroxysteroid dehydrogenase type 10 (HSD17-10) previously classified as type II hydroxyacyl-CoA dehydrogenase (HADH2) catalyzes the NAD+ dependent oxidation of a variety of substrates including acyl-CoAs, androgens and neurosteroids as well as bile acids(Shafqat N, Marschall HU, Filling C, et al. Biochemical Journal. 2003;376(Pt 1):49-60). […] The enzyme was produced by E.coli fermentation as His-tagged recombinant for the purpose of X-ray structure determination, and had been mass-spectrometry characterized. Inhibition of HADH2 activity was screened by utilizing beta-hydroxybutyryl coenzyme A as an electron donor and NAD+ as an electron acceptor/cofactor. An increase in the fluorescence intensity due to conversion of NAD+ to NADH was used to measure the enzyme activity.
# Assay Protocol: Buffer: 100 mM Tris-HCl pH 9.0, containing 0.01 % Tween-20. Reagents/Controls: Buffer in columns 3 and 4 as negative control (no enzyme). Substrate/cofactor solution: 1 mM NAD+ and 90 uM beta-hydroxybutyryl coenzyme A (Sigma-Aldrich, St. Louis, MO) final concentrations dispensed throughout the plate. Enzyme: 20 nM HADH2 final concentration in columns 1, 2, 5-48. Column 1 is neutral (100% activity). Column 2 contained titration of apomorphine (Sigma-Aldrich, A 4393, PubChem CID 2215, top concentration 500 uM, then 1:2 dilution in duplicate) Assay Steps: Three uL of enzyme were dispensed to 1536-well Greiner black solid bottom plates. Compounds and controls (23 nL) were transferred via Kalypsys PinTool. The plates were incubated for 15 min at room temperature, and then 1 uL of substrate/cofactor solution was added to start the reaction. The plates were immediately transferred to and read every 30 seconds for 4 min on ViewLux High-throughput CCD imager (Perkin-Elmer) using 360 nm excitation and 450 nm emission fluorescence protocol. The fluorescence intensity difference between the last and the first time points was used to compute reaction progress.
# % is set by controls: 0 for no effect and ±100 for the full control effect; potency is the fitted concentration of half-maximal effect.
Compound,"activity change, negative = inhibition",Potency
O=C(c1cc(C(F)(F)F)cc(C(F)(F)F)c1)N1CCC2(CCCN(c3ccccn3)C2)CC1,-20.2% (inactive),–
Cc1ccc(Cn2ccc(NC(=O)C3C4CCC(C4)C3C(=O)O)n2)cc1 (stereo unspecified),-2.8% (inactive),–
COc1cccc2sc(Nc3nc(C)c(C(C)=O)s3)nc12,-6.55% (inactive),–
Cc1ccc2cc(C#N)c(SCC(=O)NCC3CCCO3)nc2c1C (stereo unspecified),12% (inactive),–
O=C(Nc1cccnc1)c1ccc2c(c1)OCO2,-2.27% (inactive),–
CCOC(=O)c1cn(CC(=O)Nc2ccc(C(C)C)cc2)nn1,-0.682% (inactive),–
CC1C(c2ccccc2)=[N+]([O-])C2(CCCC2)N1O (stereo unspecified),-1.86% (inactive),–
CC(C)N(CCNC(=O)c1ccc(-n2c(=O)c(=O)[nH]c3ccccc32)cc1)C(C)C,3.88% (inactive),–
Cc1ccc(N2C(=O)c3oc4ccccc4c(=O)c3C2c2cccnc2)nc1 (stereo unspecified),5.96% (inactive),–
Cc1cccn2c(=O)c3cc(C#N)c(=O)n(CCCN4CCOCC4)c3nc12,–,31.6 µM (active)
CCC1(C)CC(=O)NC1=O (stereo unspecified),-1.08% (inactive),–
COc1cccc(N2CC(C(=O)Nc3c(C)cccc3C)CC2=O)c1 (stereo unspecified),-4.93% (inactive),–
c1ccc(-c2cn3cccnc3n2)cc1,–,25.1 µM (active)
O=S(=O)(O)c1nc2ccccc2n1Cc1ccc(Cl)cc1,-1.86% (inactive),–
O=C(NCc1cn2ccsc2n1)Nc1ccc(Cl)cc1,10.3% (inactive),–
CC(C)[C@H](CO)Nc1nc(Nc2cc(N)cc(Cl)c2)c2ncn(C(C)C)c2n1,-27.3% (inactive),–
Cc1ccc(S(=O)(=O)c2c(N)n(C)c3nc4ccccc4nc23)cc1,–,25.1 µM (active)
O=C(c1csnn1)N1CCC[C@@]2(CCN(Cc3nccs3)C2)C1,7.36% (inactive),–
Cn1c(=O)n(C)c2cc(CNc3ccc(N4CCOCC4)c(C(=O)O)c3)ccc21,–,25.1 µM (active)
O=C(OCc1nnc(-c2ccccc2)o1)c1ccc2c(c1)C(=O)N(CCc1ccccc1)C2=O,9.34% (inactive),–
COC(=O)c1ccccc1NC(=O)Cn1nc(C(F)(F)F)c2c1CCC2,-12.1% (inactive),–
CN(C)CCCCNC(=O)c1ccc(Cc2nc3ccccc3[nH]2)cc1,5.28% (inactive),–
COC(=O)c1cn(-c2ccccc2)nc1-c1cccnc1,12.2% (inactive),–
Cc1cccn2c(=O)c3cc(C#N)c(=NC(=O)c4cccnc4)n(CC4CCCO4)c3nc12 (stereo unspecified),–,7.94 µM (active)
CC1=C(/C=C/C(C)=C/C=C/C(C)=C/C=C/C=C(C)/C=C/C=C(C)/C=C/C2=C(C)CCCC2(C)C)C(C)(C)CCC1,0.289% (inactive),–
COc1ccc(NC(=O)CN2CCN(S(=O)(=O)c3ccc(F)cc3)CC2)cc1Cl,10.4% (inactive),–

Compound,"activity change, negative = inhibition",Potency
COc1ccc(N)c(OC)c1,3.29% (inactive),–
COc1ccc(C(c2nnnn2C2CCCCC2)N2CCN(c3ccccc3F)CC2)cc1 (stereo unspecified),13.6% (inactive),–
COc1ccc(/C=C/NC(=O)c2ccc(OC)cc2)cc1,7.09% [at 11.4 µM] (inactive),–
O=C(NCc1ccc2c(c1)OCO2)C1CCCN(S(=O)(=O)c2cccs2)C1 (stereo unspecified),6.03% (inactive),–
Cc1ccnc(NC(=O)c2ccc(NC(=O)c3ccco3)cc2)c1,-8.38% (inactive),–
Cc1c(NC(=O)C(C)OC(=O)c2cc3c4ccccc4n(C)c3s2)c(=O)n(-c2ccccc2)n1C (stereo unspecified),–,3.98 µM (active)
CCOC(=O)c1ccc(N2C(=O)CC(N3CC(C)OC(C)C3)C2=O)cc1 (stereo unspecified),-27.9% (inactive),–
Cc1cc(NC(=O)c2cc(-c3cccs3)on2)nn1Cc1ccc(Cl)cc1,45.3% (inactive),–
COC(=O)C1(C)C=CC2(CCCCC2)N1C(C)=O (stereo unspecified),25.3% (inactive),–
O=C(C1CCN(S(=O)(=O)Cc2ccccc2)CC1)N1CCCc2ccccc21,5.23% (inactive),–
COc1ccccc1-n1c(CNC(=O)c2ccccc2)nnc1SCC(=O)Nc1nnc(C)s1,-0.833% (inactive),–
CC1CCN(c2oc(-c3ccccc3F)nc2C#N)CC1,–,31.6 µM (active)
COCCNC(=O)C(c1ccc(C)o1)N(Cc1ccccc1)C(=O)Cn1nnc2ccccc21 (stereo unspecified),8.67% (inactive),–
COc1ccc(C(=O)N(Cc2ccc(N(C)C)cc2)C2CCS(=O)(=O)C2)cc1 (stereo unspecified),-23.7% (inactive),–
CCCCOc1ccc(C(=O)NCc2ccco2)cc1,-4.29% (inactive),–
CC1CCCN(Cc2nc3c(c(=O)n(C)c(=O)n3C)n2CC(=O)c2ccccc2)C1 (stereo unspecified),-10.4% (inactive),–
CCCCCC(=O)Nc1ccc2oc(-c3ccncc3)nc2c1,–,31.6 µM (active)
CCc1ccc2oc(-c3ccc(N)cc3)nc2c1,–,25.1 µM (active)
c1ccc2c(Nc3ccncc3)nc(-c3ccc4c(c3)OCO4)nc2c1,–,25.1 µM (active)
O=C(Nc1cnn(Cc2ccc(Cl)cc2)c1)C1CCCC1,12.7% (inactive),–
CCOC(=O)CSc1nnc(CNC(=O)Cc2ccccc2)n1-c1ccccc1OC,-4.39% (inactive),–
COc1ccc(C2C(C(=O)Nc3ccccc3OC)=C(C)Nc3nnnn32)c(OC)c1 (stereo unspecified),3.75% (inactive),–
O=C(NC1CCCC1)c1ccc(Br)s1,0.0814% (inactive),–
Cc1cccc(N2CCN(S(=O)(=O)c3ccc4c(c3)c(=O)n(C)c(=O)n4C)CC2C)c1 (stereo unspecified),1.18% (inactive),–
CCCCn1c(SCC(=O)NCC2CCCO2)nc2ccc(N3CCOCC3)cc2c1=O (stereo unspecified),–,31.6 µM (active)
